Source: PubChem
In the library only some 10% were active in any assay of this set; here they are far more common.
SW480 rereplic = induces DNA re-replication in SW480 colon adenocarcinoma cells. SW480 DNA re-replication, Hoechst DNA content imaging, 48 h. Potency, µM (top dose mostly 46.1 µM), without a hit: at the highest dose re-replication activation, usual class: activators. actives 1.8% (n = 340,000); also: % of control where 0% means no effect; nearly all actives have a fitted effect of over 55% in size
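Cells (250 per well) received 23 nL compound or DMSO by pin tool and were kept 48 hr at 37 C, 5% CO2. Nuclei were then stained with Hoechst for 40 min and scanned for DNA content.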
VP16 counter = inhibits Gal4-VP16 luciferase reporter, ROR gamma counter-screen; Drosophila S2 Gal4-VP16 UAS-luciferase, luminescence, 20 h; Potency, µM (series often up to 53.6 µM), inactives show at the top dose activity, negative = inhibition, hits mostly inhibitors; actives 3.5% (n = 310,000);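 also: Gal4-VP16 expression switched on by copper sulfate through the metallothionein promoter; % is scaled to controls: 0 for no effect and ±100 for the full control effect; nearly all actives have a fitted effect of over 50% in size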
MCF10A rerep = induces DNA re-replication in MCF 10a normal breast cells. AID 624296. MCF 10A DNA re-replication, Hoechst nuclear intensity, 48 h. Potency, µM (titrated, usually from 46.1 µM), inactives show at the highest dose activity, positive = re-replication, usual class: activators. actives 2.9% (n = 350,000); also: % of control where 0% means no effect; nearly all actives have a fitted effect of over 50% in size
RORg inh = inhibitors of mouse ROR gamma transcriptional activity | actives 5.4% (n = 310,000) | Potency, µM (top dose mostly 53.6 µM), for inactives: at the highest dose activity change, negative = inhibition, usual class: inhibitors | P51450 | Drosophila S2 Gal4-RORgamma UAS-luciferase reporter, 20 h; also: % is scaled to controls: 0 for no effect and ±100 for the full control effect; nearly all actives have a fitted effect of over 60% in size
Target sequence (P51450 whole entry, looked up, the tested form may be a part): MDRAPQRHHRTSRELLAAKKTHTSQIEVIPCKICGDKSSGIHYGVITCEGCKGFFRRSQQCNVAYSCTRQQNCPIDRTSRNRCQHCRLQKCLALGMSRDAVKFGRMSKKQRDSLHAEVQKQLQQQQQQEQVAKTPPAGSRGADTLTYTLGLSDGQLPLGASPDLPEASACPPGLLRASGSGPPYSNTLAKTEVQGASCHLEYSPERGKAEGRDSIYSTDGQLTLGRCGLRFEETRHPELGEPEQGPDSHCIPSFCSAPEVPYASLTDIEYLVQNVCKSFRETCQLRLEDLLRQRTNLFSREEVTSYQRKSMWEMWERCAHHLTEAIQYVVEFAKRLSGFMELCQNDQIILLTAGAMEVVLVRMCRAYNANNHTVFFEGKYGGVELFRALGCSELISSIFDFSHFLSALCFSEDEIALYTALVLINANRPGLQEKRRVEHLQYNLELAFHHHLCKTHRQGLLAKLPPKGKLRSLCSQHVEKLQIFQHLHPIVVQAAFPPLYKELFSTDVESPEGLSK
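Luminescence from a UAS-regulated Photinus luciferase reporter in stably transfected Drosophila Schneider cells is measured; decreased signal marks ROR gamma inhibition. Fusion expression is induced by 700 uM copper sulfate for 20 hr.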
ELG1 repair inh = ELG1-dependent DNA repair inhibition; HEK293T ELG1-luciferase reporter, luminescence, 16 h; DNA damage induced by 5-fluorouridine; actives 2.3% (n = 330,000); Potency, µM (titrated, usually from 46.1 µM), inactives show top-dose activity change, negative = inhibition, hits mostly inhibitors; AID 504467; also: % is scaled to controls: 0 for no effect and ±100 for the full control effect; nearly all actives have a fitted effect of over 55% in size
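Overnight (16 hr) co-exposure of 2,000 cells/well to 5-fluorouridine and compound at 37 °C preceded detection. Luciferase was quantified via ONE-Glo luminescence; loss of signal denotes inhibition.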
Active calls of the source: *; ? = inconclusive; . = not tested or not shown; [ ] = remark or other dose. Calls follow the shape of the dose curve; as a rule, active = well fitted curve in the direction sought with a large enough effect; inconclusive = small, poorly fitted or top-dose-only effect, or another doubt; inactive = no such curve, though single readings can be large; an effect the other way counts as inactive or inconclusive. Potency is read from the fitted curve at half-maximal effect.

SMILES | SW480 rereplic | VP16 counter | MCF10A rerep | RORg inh | ELG1 repair inh
Cc1ccc(-n2[nH]c(C)c(/C=N/NC(=O)c3ccc(O)cc3O)c2=O)cc1 | 8.2µM* | 7.08µM* | 1.8% | 2.51µM* | -1.3%
Cc1cccn2c(=O)c3cc(C(=O)NC4CCCCC4)c(=N)n(Cc4ccccc4)c3nc12 | 2.31µM* | 3.6% | 2.06µM* | 26.5% | -8.0%
CC12C=CC(=O)C=C1CCC1C2C(=O)CC2(C)C1CCC2(O)C(=O)CO (centres undefined) | -1.8% | . | -13.7% | . | .
COC(=O)c1c(C(=O)OC)c(-c2ccc(Br)cc2)n2c1CS(=O)C2 (centres undefined) | ? | -1.2% | 0.6% | -1.1% | -1.6%
CC(C)(C)c1nnc(NC(=O)c2ccc3c(c2)OCO3)s1 | -7.2% | ? | 0.2% | -67.0% | ?
CCCCn1c(N)c(N(CCOC)C(=O)COC(=O)/C=C/c2ccc(Br)cc2)c(=O)[nH]c1=O | -4.5% | 4.3% | -11.8% | -2.3% | 1.7%
C/C(CC(=O)C(F)(F)F)=N\NC(=O)/C(C#N)=C/N(C)C | 1.9% | ? | 14.8% | 8.91µM* | -4.2%
CCOc1ncccc1C(=O)OCC(=O)c1ccc(F)cc1 | 18.0% | 14.4% | -0.9% | 44.2% | -8.5%
CC(=O)Oc1ccc(C(=O)Nc2cccc(NC(=O)c3ccco3)c2)cc1 | -52.0% | 10.2% | 6.51µM* | 21.3% | 1.6%
COc1cccc(-c2ccc(NC(=O)C3CCCN(Cc4cnc(C)n4C)C3)cc2)c1 (centres undefined) | -1.7% | -4.9% | ? | -30.5% | 1.5%
O=C(O)C(Cc1cn[nH]n1)=NO | -20.5% | 3.7% | 9.8% | -7.1% | -5.8%
O=C(COC(=O)C1CCCCC1)NCc1ccc(Cl)cc1 | -0.9% | . | -5.5% | . | 7.1%
COc1ccc(OC)c(-c2csc(NC(=O)Cc3ccccc3F)n2)c1 | ? | -7.8% | 20.6µM* | ? | ?
CCOc1ccc(/C=N/Nc2ccccn2)cc1 | 3.5% | ? | 0.4% | 11.2µM* | ?
O=C(Nc1cc(Br)c(O)c(Br)c1)c1cccc(NC(=O)c2ccco2)c1 | -27.1% | -0.1% | 0.731µM* | -0.6%[1.91 µM] | -18.9%
CCn1cc(C(=O)O)c(=O)c2cnc(N3CCN(C(=S)NC(=O)c4ccc(OC)cc4)CC3)nc21 | 0.2% | -6.9% | 7.1% | -12.5% | -6.4%
Cc1ccc(-c2nnc(SCC(=O)N/N=C/c3ccc(C(=O)O)cc3)n2C2CCCCC2)cc1 | ? | 0.7% | -3.8% | 13.0% | 8.8%
COc1ccccc1CN1C2CCCC1CC(NC(=O)/C=C/c1ccccc1)C2 (centres undefined) | 3.9% | 4.1% | 7.3% | 38.7% | 16.9%
Cc1ccc(S(=O)(=O)CCC(=O)Nc2nnc(-c3ccccc3S(C)(=O)=O)o2)cc1 | -38.9% | . | 27.3% | . | 3.7%
O=C(CN1C(=O)/C(=C\c2ccccc2Cl)Sc2ccccc21)NCCCN1CCOCC1 | 18.4µM* | -3.5% | 18.4µM* | 16.3% | -0.6%
COc1ccc(C(=O)NC(CO)c2nnc(SCc3ccc(Cl)c(Cl)c3)n2C)cc1 (centres undefined) | 7.0% | -6.7% | -19.2% | 18.6% | -1.7%
NC(=O)c1ccsc1NC(=O)COC(=O)c1ccc(Cl)cc1 | -18.7% | . | 6.6% | . | -28.0%
COc1ccc(C(=O)Nc2cccc(/C=C/c3nc4ccccc4c(=O)[nH]3)c2)cc1 | ? | -28.7% | 6.51µM* | -62.3% | ?
N#Cc1c(N2CCN(C(=O)c3ccco3)CC2)nc(-c2ccccc2)c2c1CCCC2 | 7.8% | ? | 6.7% | ? | 25.9µM*
Cc1ccc(N2C(=O)NC(NC(=O)C3CC3)(C(F)(F)F)C2=O)cc1 (centres undefined) | -1.1% | 2.3% | 3.1% | 32.5% | ?
SMILES | SW480 rereplic | VP16 counter | MCF10A rerep | RORg inh | ELG1 repair inh
CN(C)S(=O)(=O)c1ccc2nc(NC(=O)c3cccnc3)sc2c1 | -21.7% | -10.7% | 2.3% | -32.9% | .
COc1ccc(C(=O)C2CCCN(C(=O)c3cccc(N(C)C)c3)C2)cc1OC (centres undefined) | 11.7% | 7.0% | -1.2% | 39.3% | 2.6%
CCCc1cc(NCCCO)n2c(nc3ccccc32)c1C#N | 15.8% | -0.1% | ? | -23.5% | -19.4%
COc1ccc(S(=O)(=O)Nc2ccc(Cc3ccncc3)cc2)cc1OC | -2.9% | 7.94µM* | 10.2% | ? | -20.3%
CC(/C=N\NC(=O)c1cc(C)oc1C)=C\c1ccccc1 | -0.4% | ? | 12.0% | 6.31µM* | ?
Brc1ccc(Cn2c(-c3cncs3)nc3ccccc32)cc1 | 1.5% | 6.31µM* | 3.9% | ? | ?
O=C(NCCCNC(=O)c1ccccc1F)c1ccco1 | -0.4% | 2.8% | -9.3% | -20.0% | 18.0%
COc1ccc2c(c1OC)C(=O)OC2N1C(=O)CC[C@H]1C(=O)NCC1CCCO1 (some centres undefined) | -2.6% | -1.8% | 0.4% | -32.2% | -6.1%
O=C(CN1C(=O)c2ccccc2S1(=O)=O)c1ccc(O)c(O)c1 | 2.8% | -8.7% | 1.6% | -13.0% | ?
CCCOc1ccc2c(c1)C(=NN=C(N)N)c1cc(OCCC)ccc1-2 | 18.4µM* | -22.6% | ? | 14.1µM* | ?
COc1ccc(Cn2c(/C=C/c3ccccc3)nc3ccccc32)cc1 | ? | ? | ? | 7.08µM* | ?
Cc1ccc(C(C)C)c(OCC(=O)Nc2ccc(N3CCOCC3)cc2N2CCOCC2)c1 | -1.6% | . | ? | . | 18.3µM*
COc1ccc(C(=O)Nc2ccccc2N2CCOCC2)cc1[N+](=O)[O-] | -104.5% | -2.9% | 2.6% | -5.3% | 12.5%
CCC(C)(C)C1CCC(=NNC(=S)Nc2ccccc2)CC1 (centres undefined) | 12.5% | ? | 3.6% | 11.2µM* | 6.0%
C=C1C(=O)OC2CC1C(O)CC(C)=CCCC(C)=CC(O)CC2C (centres undefined) | ? | . | 1.3µM* | . | .
O=C(Nc1cccc(C(F)(F)F)c1)Nc1ccon1 | -5.1% | -15.1% | 19.7% | 6.1% | ?
Cc1cc(OCc2cc(C(=O)N(C)C3CCOCC3)no2)cc(C)c1Cl | -0.5% | ? | 7.2% | ? | ?
CCn1c(/C=C/c2ccccc2)nc2ccccc21 | ? | ? | ? | 15.8µM* | ?
C=CCN(CC=C)C(=O)c1cccc(S(=O)(=O)N2c3ccccc3CC2C)c1 (centres undefined) | -0.4% | 5.1% | -0.2% | 1.8% | ?
COc1cccc(Cn2c(NCc3ccco3)nc3c2c(=O)n(C)c(=O)n3C)c1 | -16.0% | 2.82µM* | 13.5% | -38.0% | ?
O=C1CC(/C=C/c2ccncc2)=Nc2ccccc2N1 | 16.4µM* | 0.3% | ? | 25.6% | 18.3µM*
CCN(CC)S(=O)(=O)c1ccc2c(c1)C(=NO)c1cc(S(=O)(=O)N(CC)CC)ccc1-2 | ? | ? | 8.2µM* | 16.2% | 7.31µM*
CCc1ccc(C(=O)Nc2cccc(-c3nn[nH]n3)c2)s1 | -7.9% | -26.7% | -2.1% | -17.9% | 9.9%
COc1ccc(NC(=O)C2CC3C=CC2C3)c([N+](=O)[O-])c1 (centres undefined) | 1.5% | . | 12.0% | . | .
COc1cc(NC(=S)Nc2ccccn2)cc(OC)c1 | -2.1% | 5.62µM* | 0.1% | 2.51µM* | 5.2%
CC(=O)COc1nc2c(c(-c3ccco3)c1C#N)CCc1ccccc1-2 | 8.9% | -13.7% | ? | 1.2% | 8.2µM*
CCn1ccnc1CN(C)Cc1cn(-c2ccccc2)nc1-c1ccc(OC)cc1F | 29.8% | ? | 12.6% | 3.55µM* | -17.3%
